Laboratory results reported in the supplement of paper PMC6555819.

Tests used:
Test in all cases: PBM binding z-score (relative to random genomic background probes); higher = stronger binding; sequences stand for … in GC…GCGATTGACAGCGTAGAATGAAGG
[1] = system: FXR:RXRa (NR concentration 270 nM, RXRa partner concentration 90 nM)
Outline: (§1)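 For binding z-scores, the reference was random background probes on custom Agilent 4×180K protein-binding microarrays. These arrays were incubated 1 h with ligand-free nuclear receptor dimers in PBS pH 7.4, 2% milk, 0.02% Triton X-100, 1 mM DTT, 0.2 mg/mL BSA and 0.4 mg/ml salmon testes DNA. Fluorescence was scanned after antibody detection of each partner (one per run) and regression-normalized.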

[2] = system: LXRa:RXRa (NR concentration 270 nM, RXRa partner concentration 90 nM)
Outline: as §1

[3] = system: LXRa homodimer (NR concentration 270 nM)
Outline: as §1

[4] = system: LXRb:RXRa (NR concentration 270 nM, RXRa partner concentration 90 nM)
Outline: as §1

[5] = system: LXRb homodimer (NR concentration 270 nM)
Outline: as §1

[6] = system: PPARa:RXRa (NR concentration 270 nM, RXRa partner concentration 90 nM)
Outline: as §1

[7] = system: PPARg:RXRa (NR concentration 180 nM, RXRa partner concentration 90 nM)
Outline: as §1

[8] = system: PPARg:RXRa 270nM:90nM, anti-RXR (NR concentration 270 nM, RXRa partner concentration 90 nM)
Outline: as §1

[9] = system: PPARg:RXRa 30nM:10nM, anti-RXR (NR concentration 30 nM, RXRa partner concentration 10 nM)
Outline: as §1

[10] = system: PPARg:RXRa 90nM:30nM, anti-RXR (NR concentration 90 nM, RXRa partner concentration 30 nM)
Outline: as §1

[11] = system: PPARg:RXRa DBDmut IVT, anti-RXR (DBD mutation: RXRa K156A/R161A, NR concentration 270 nM, RXRa partner concentration 90 nM)
Outline: as §1

[12] = system: PPARg:RXRa IVT, anti-PPARg (NR concentration 270 nM, RXRa partner concentration 90 nM)
Outline: as §1

[13] = system: PPARg DBDmut:RXRa IVT, anti-PPARg (DBD mutation: PPARg1 K132A/R137A, NR concentration 270 nM, RXRa partner concentration 90 nM)
Outline: as §1

[14] = system: PPARg DBDmut IVT, anti-PPARg (DBD mutation: PPARg1 K132A/R137A, NR concentration 270 nM)
Outline: as §1

[15] = system: PPARg homodimer (NR concentration 180 nM)
Outline: as §1

[16] = system: PXR:RXRa (NR concentration 270 nM, RXRa partner concentration 90 nM)
Outline: as §1

[17] = system: PXR homodimer (NR concentration 270 nM)
Outline: as §1

[18] = system: RARa:RXR (NR concentration 270 nM, RXRa partner concentration 90 nM)
Outline: as §1

[19] = system: RARa homodimer (NR concentration 270 nM)
Outline: as §1

[20] = system: RARb:RXRa (NR concentration 270 nM, RXRa partner concentration 90 nM)
Outline: as §1

Sequence | PBM binding z-score [1] | PBM binding z-score [2] | PBM binding z-score [3] | PBM binding z-score [4] | PBM binding z-score [5] | PBM binding z-score [6] | PBM binding z-score [7] | PBM binding z-score [8] | PBM binding z-score [9] | PBM binding z-score [10] | PBM binding z-score [11] | PBM binding z-score [12] | PBM binding z-score [13] | PBM binding z-score [14] | PBM binding z-score [15] | PBM binding z-score [16] | PBM binding z-score [17] | PBM binding z-score [18] | PBM binding z-score [19] | PBM binding z-score [20]
TAGCCTAGGGCATGCGGGCCAGTATAGTGTCGGC | -0.782 | -0.599 | -1.01 | -1.17 | -1.07 | -0.591 | -0.378 | -0.777 | -1.03 | -0.989 | -0.968 | 0.354 | -0.499 | -1.43 | -1.51 | -0.802 | -0.955 | -0.692 | -0.647 | 0.881
TTACCAAGGTGAAAGGTCGTTCATGCACGCCTTG | 3.83 | 3.72 | 0.593 | 3.18 | -0.344 | 5.32 | 8.83 | 8.22 | 8.68 | 8.9 | 2.97 | 5.04 | 0.222 | 0.115 | 1.16 | 3.93 | 0.838 | 5.63 | 0.139 | 3.06
CCCACTGGGGCATAAGGTTACCATAAGCCAGCCC | 0.325 | 1.44 | -0.234 | 0.476 | -1.1 | 2.36 | 3.91 | 4.26 | 1.73 | 3.6 | 3.37 | 4.87 | -0.75 | -0.412 | 0.0588 | 0.0928 | -0.684 | 1.07 | -0.44 | 1.46
GCTAGCAGGCCAGTTGGGTCACTCAATGACGGGC | -0.488 | -0.319 | -0.976 | -0.381 | -1.51 | 0.54 | 0.164 | 0.0245 | -0.726 | -0.378 | 0.163 | 0.353 | -1.62 | -2.01 | -0.447 | -0.0174 | -0.643 | 0.497 | -0.946 | 1.27
AGAATGAGTTTACCAAAGATCAGGGAAACGCTTG | -0.512 | 2.97 | -0.355 | -0.0367 | -0.632 | 0.0717 | 0.658 | 0.55 | 0.448 | 0.452 | -0.401 | -0.237 | 0.734 | -0.0652 | -0.566 | 0.296 | 0.241 | -0.198 | -0.325 | 0.347
AGTCAAAGTTCACTAGTTAACGTAAGATTCAGCT | 5.06 | 5.13 | 2.97 | 2.92 | 1.03 | 4.06 | 5.33 | 5.73 | 2.56 | 4.89 | 0.662 | 2.31 | 1.15 | 0.981 | 2.52 | 4.28 | 3.24 | 2.94 | 1.15 | 4.76
CCGACTGGGGCCGAAAGGTTACCATACCATCCGG | 0.707 | 0.858 | -0.0944 | 1.08 | -1.22 | 2.02 | 1.09 | 1.84 | 0.177 | 1.26 | -0.423 | 0.138 | -1.16 | -1.62 | 0.848 | 1.29 | -0.286 | 1.78 | -0.324 | 2.01
TCTTGTAGATCAGCAGGTTCAGAAAGCTGGCCAA | -0.19 | 0.323 | -0.435 | 0.265 | -0.738 | 0.609 | -0.665 | 1.1 | 2.02 | 1.52 | 1.4 | 0.189 | -0.291 | -0.791 | -0.268 | 0.644 | -0.241 | 0.455 | -0.229 | 0.0377
TCATATTGGTAAAGGTGAAAGTCGAACGATATGA | 0.751 | 1.1 | -0.299 | 1.19 | 0.0352 | 2.58 | 1.89 | 3.8 | 3.95 | 3.9 | 1.58 | 1.69 | 0.994 | 1.2 | 1.15 | 0.712 | -0.162 | 1.25 | 0.406 | 1.94
TTACCGAGGTGAAGGTCGTTGATCCCTCTGTAGA | 2.23 | 2.18 | -0.314 | 1.71 | -0.388 | 2.95 | 3.07 | 3.81 | 1.61 | 3 | 1.78 | 3.4 | 0.416 | 0.34 | 0.505 | 1.72 | 0.178 | 1.84 | -0.539 | 2.11
GCGACTGTGGCATCAGCAGGTTACCATAACTTAA | -0.475 | -0.391 | -0.237 | -0.0453 | -0.969 | 0.0749 | 0.0982 | -0.457 | -0.399 | -0.487 | 0.287 | 0.27 | -0.703 | -1.08 | -0.566 | -0.281 | -0.227 | 0.0331 | -0.798 | 0.00959
CTCGAAAGGTCGTGCTCCGGTGAGTATACCAAAC | 5.22 | 3.95 | 0.167 | 3.33 | 0.24 | 4.95 | 2.82 | 4.07 | 0.826 | 2.65 | 0.784 | 1.77 | 0.64 | 0.56 | 2.34 | 3.57 | 0.18 | 4.87 | -0.416 | 4.04
GCTGATAGGTCAACTGATGGTCAGCTAAAGCTCG | 5.47 | 4.76 | 0.669 | 3.53 | 0.283 | 4.84 | 3.41 | 4.06 | 1.34 | 2.96 | 3.71 | 3.35 | -0.33 | -0.713 | 4.6 | 3 | -0.565 | 4.46 | 1.39 | 4.48
GCTAGCAGGCCATTTGGGTCACTCGATGACGGGC | -0.0398 | -0.0743 | -0.738 | -0.0448 | -0.791 | 1.25 | 0.641 | 0.713 | -0.472 | 0.633 | 2.18 | 2.18 | -0.31 | -1.28 | -0.101 | 0.388 | -0.29 | 0.794 | -0.742 | 1.39
